Compound activity (PubChem BioAssay)
An excerpt weighted towards active compounds, which were near 1.4% of everything screened.
RXFP1 agonist: RXFP1 (human) receptor agonism. Q9HBX9. HEK293T-RXFP1 cAMP TR-FRET, 30 min; response scale: percent of porcine relaxin response, buffer zero. Potency, µM (top dose mostly 57.5 µM), hits mostly activators. 370,000 compounds, 0.3% hits. AID 2676; also: nearly all actives have a fitted effect of over 60% in size
Target sequence (Q9HBX9 whole entry, looked up): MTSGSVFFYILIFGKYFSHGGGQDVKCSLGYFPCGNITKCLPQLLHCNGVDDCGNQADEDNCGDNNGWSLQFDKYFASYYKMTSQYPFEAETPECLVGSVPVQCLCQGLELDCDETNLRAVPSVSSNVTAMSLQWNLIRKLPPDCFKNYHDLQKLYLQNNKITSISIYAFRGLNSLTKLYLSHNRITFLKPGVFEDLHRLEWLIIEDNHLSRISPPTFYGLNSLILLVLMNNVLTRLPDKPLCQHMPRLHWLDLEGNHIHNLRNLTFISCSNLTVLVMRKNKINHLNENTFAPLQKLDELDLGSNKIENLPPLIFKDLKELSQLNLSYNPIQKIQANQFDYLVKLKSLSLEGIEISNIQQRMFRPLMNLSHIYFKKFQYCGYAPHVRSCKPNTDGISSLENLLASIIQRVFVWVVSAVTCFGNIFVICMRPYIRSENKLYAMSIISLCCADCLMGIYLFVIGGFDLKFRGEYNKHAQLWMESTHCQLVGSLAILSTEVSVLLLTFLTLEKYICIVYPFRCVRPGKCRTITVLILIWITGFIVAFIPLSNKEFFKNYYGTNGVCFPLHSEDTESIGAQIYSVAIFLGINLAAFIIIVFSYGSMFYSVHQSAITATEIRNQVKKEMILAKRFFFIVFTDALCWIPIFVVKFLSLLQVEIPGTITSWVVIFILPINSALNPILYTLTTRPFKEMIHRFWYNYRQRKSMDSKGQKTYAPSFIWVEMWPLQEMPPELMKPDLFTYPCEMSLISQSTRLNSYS
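HEK293 cells stably expressing RXFP1, treated 30 min at 37C with compounds plus PDE4 inhibitor Ro 20174; cAMP measured by HTRF TR-FRET. Normalized to buffer and 29 nM porcine relaxin; EC50 by Hill fit.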
PTHR1 ag: PTHR1 (human) receptor agonism; HEK293 GP2 PTHR1 cells, GloSensor cAMP luminescence, 1 h; Q03431; 410,000 compounds, 0.075% hits; Potency, µM (doses to about 115 µM), hits mostly activators; AID 743266; also: nearly all actives have a fitted effect of over 55% in size
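HEK-293-derived GP2 cells expressing PTHR1 and a GloSensor cAMP reporter, 3,000/well, plated overnight, given luciferin plus IBMX (each 0.5 mM as added) for 1 h at 37 °C, then compound for 1 h at 37 °C. Luminescence was read after 15 min at room temperature.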
KCNH2 WT inh: KCNH2 (human, wildtype) channel inhibition; U2OS, BacMam KCNH2, thallium flux FluxOr; stronger effect = lower value; activity change, % at 1.84 µM; Q12809; 340,000 compounds, 0.37% hits;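 active = maximum activity change below -70%; inconclusive = maximum activity change between -70% and -50%; inactive = maximum activity change above -50%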
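U2OS cells transduced with wild-type KCNH2 virus are loaded with FluxOr dye for 45 min, and thallium flux is measured in kinetic reads before and after stimulation buffer. Rate constants are normalized to DMSO controls.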
Glioma ERSR ind: ER stress response induction in glioma; U87-MG GRP78 promoter luciferase reporter, 16 h; Potency, µM, hits mostly activators; 420,000 compounds, 0.02% hits; AID 602332; also: series mostly up to about 76 µM; nearly all actives have a fitted effect of over 35% in size
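ERSR induction read as luciferase luminescence (Bright-Glo, 10 min at room temperature) in stably transfected human U87-MG glioma cells exposed to compounds for 16 h, using GRP78 as sensor.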
KCNH2 3.1 block: inhibitors of human KCNH2 3.1 potassium channel isoform | U2OS KCNH2 3.1, thallium flux FluxOr; stronger effect = lower value | activity change, % (tested at about 1.8 µM) | 340,000 compounds, 0.95% hits | AID 720553;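 active = maximum activity change below -70%; inconclusive = maximum activity change from -70% to -50%; inactive = maximum activity change above -50%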;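 also: thallium influx rate constant from kinetic fluorescence after stimulation buffer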
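Normalized rate constant (relative to positive and negative DMSO controls) derived from a 2 min kinetic fluorescence read after stimulation; U2OS cells expressing the 3.1 isoform via virus at 1.77 x 10^8 /mL.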
RXFP1 antagonist: blocks the human relaxin receptor RXFP1; HEK293-RXFP1, relaxin-stimulated cAMP HTRF, 30 min; stronger effect = lower value; activity change, negative = inhibition, % at 57.5 µM; 350,000 compounds, 0.59% hits;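 active = activity change of -60% or lower, but not beyond a set lower limit; inconclusive = change between -60% and -40%, or beyond the set limit; inactive = change above -40%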
Of the large screens only hits and unclear results are named; the others gave an inactive call. Unless noted, calls follow the shape of the dose curve; as a rule, active = well fitted curve in the direction sought with a large enough effect; inconclusive = small, poorly fitted or top-dose-only effect, or another doubt; inactive = no such curve, though single readings can be large; an effect the other way counts as inactive or inconclusive.

Cc1ccc(-c2cc(C(=O)N(C)Cc3cnn(C)c3C)c3cc(Br)ccc3n2)cc1	none
O=C(Nc1cccc(NC(=O)c2cccs2)c1)c1ccc(Br)cc1	RXFP1 antagonist -71
COc1cccc(-c2noc(C3CCCN(C(=O)CC(C)(C)C)C3)n2)c1 (stereo unspecified)	KCNH2 WT inh -87.4
CC(NCC(O)COc1ccc2ccccc2c1)c1ccccc1 (stereo unspecified)	RXFP1 antagonist -87
O=C(O)CCC(=O)N1CCc2c([nH]c3ccccc23)C1C(F)(F)F (stereo unspecified)	KCNH2 3.1 block -84.5
O=C(NN=C1CCCC1)c1cc(-c2ccccc2)n[nH]1	none
Oc1ccc(C[C@H]2CN([C@@H](Cc3ccc(O)cc3)CN3CCC[C@@H]3CN3C(=S)NC[C@@H]3Cc3ccccc3)C(=S)N2CCc2ccccc2)cc1	none (no result: RXFP1 agonist, KCNH2 WT inh, KCNH2 3.1 block, RXFP1 antagonist)
O=C(COC(=O)/C=C/c1ccc2c(c1)OCO2)Nc1ccccc1	none
CC(=O)c1ccc(N(CC(=O)NC2CCCC2)C(=O)c2csnn2)cc1	RXFP1 antagonist -82
O=C(NCC1CCCO1)c1c(O)c2ccccc2[nH]c1=O (stereo unspecified)	none
O=C(Nc1cccc(-c2cnc3ccccc3n2)c1)c1ccc(Cl)cc1	none
O=C(CSc1ccc(Cl)cc1)N1CCN(c2ccc([N+](=O)[O-])cc2Cl)CC1	KCNH2 WT inh inconclusive, KCNH2 3.1 block -88.1
O=[N+]([O-])c1ccc(CN2CCOCCOCCN(Cc3ccc([N+](=O)[O-])cc3)CCOCC2)cc1	KCNH2 WT inh -90, KCNH2 3.1 block -115
O=C(/C=C/c1ccc(N2CCC(c3ccccc3)=N2)cc1)c1ccccc1	KCNH2 WT inh -74 (no result: KCNH2 3.1 block)
COc1ccc(OCC(O)CNC(C)c2ccccc2)cc1 (stereo unspecified)	none
CCCCn1c(=O)c(C(=O)OCC)c(O)c2ccccc21	none
OC1(c2ccc(Cl)cc2)CCN(Cc2cn[nH]c2-c2ccccc2)CC1	KCNH2 WT inh inconclusive, KCNH2 3.1 block -87
COc1ccc(Cn2nnnc2C(c2cccs2)N2CCN(c3ccccc3)CC2)cc1 (stereo unspecified)	none
Cc1ccn2c(=O)c(C(=O)NCCN3CCOCC3)c(O)nc2c1	none
Nc1nc2ccccc2n1CCOc1ccc(Br)cc1	KCNH2 3.1 block -91
O=C(c1c[nH]c2ccccc12)N1CCOCC1	none
CO/N=C/c1ccc(N2CCN(C(=O)c3ccc(F)cc3)CC2)c([N+](=O)[O-])c1	KCNH2 3.1 block -102
O=C(Nc1ccc(CN2CCCCC2)cc1)c1cccc(F)c1	none
CC(C)(C)c1ccc(C(=O)Nc2ccc(C(=O)N3CCOCC3)cc2)cc1	RXFP1 antagonist -75.9
CCCCN(C(=O)c1cc(Cl)nc2ccccc12)c1c(N)n(CCCC)c(=O)[nH]c1=O	none
O=C(CC1SC(=O)N(c2ccccc2)C1=O)Nc1ccc(Cl)cc1 (stereo unspecified)	RXFP1 antagonist -70.3
CCOc1ccc(CCN2C(=S)N([C@@H](Cc3ccc(O)cc3)CN3CCCC3CN3C(=S)NC[C@@H]3Cc3ccc(O)cc3)C[C@@H]2CC(C)C)cc1 (stereo partly specified)	KCNH2 WT inh -80 (no result: RXFP1 agonist, RXFP1 antagonist)
Oc1ccc(Nc2nc(-c3ccccc3O)nc3ccccc23)cc1	KCNH2 3.1 block -118
CCOC(=O)N1CCN(C(=O)CCCCCn2c(=S)[nH]c3ccsc3c2=O)CC1	none
COc1ccc(C(=O)N2CCC3(CC2)NCCc2[nH]cnc23)cc1	KCNH2 3.1 block -84 (no result: KCNH2 WT inh)
OC(COc1ccc(Cl)cc1)CN1CCC(Cc2ccccc2)CC1 (stereo unspecified)	KCNH2 WT inh -93.5, KCNH2 3.1 block -125.3
CCOC(=O)c1sc2ncn(CC(=O)NCC3CCCO3)c(=O)c2c1C (stereo unspecified)	KCNH2 3.1 block -180
Cc1ccc(S(=O)(=O)NCC2CCC(C(=O)NCCCOC(C)C)CC2)cc1 (stereo unspecified)	none (no result: KCNH2 WT inh, KCNH2 3.1 block)
c1ccc(COc2ncnc3c2ncn3CCCN2CCN(Cc3cccc4ccccc34)CC2)cc1	KCNH2 3.1 block inconclusive (no result: RXFP1 agonist)
Cc1ccccc1C1c2[nH]c3ccccc3c2CCN1Cc1cccn1-c1ncccn1 (stereo unspecified)	none
O=C(CCCCn1c(=S)[nH]c2ccsc2c1=O)NCc1ccco1	KCNH2 3.1 block -71, RXFP1 antagonist -81
COCCNC(=O)c1cccc(OC2CCN(Cc3cccc(C(C)=O)c3)CC2)c1	none
Cc1ccc(S(=O)(=O)N2CCN(CC(=O)N/N=C\C(Cl)=C\c3ccccc3)CC2)cc1	KCNH2 WT inh -130.1, KCNH2 3.1 block -196.9
O=C(NCCCN1CCOCC1)C1Nc2ccc(OC(F)(F)F)cc2C2C=CCC12 (stereo unspecified)	none (no result: RXFP1 agonist, RXFP1 antagonist)
CS(=O)(=O)NCCSCc1ccccc1	none
CCn1cc(C(=O)N(C)c2ccc(OC)cc2OC)c2cc(OC)c(OC)cc2c1=O	none
CC(C)c1ccc(-c2c(C#N)c(N)nc(SCC(=O)N3CCCCC3)c2C#N)cc1	RXFP1 agonist 22µM, KCNH2 3.1 block inconclusive
CCN(CC)c1ccc(NC(=O)CCS(=O)(=O)c2ccc3c(c2)oc(=O)n3C)c(C)c1	none (no result: KCNH2 WT inh, KCNH2 3.1 block)
CC(=O)c1ccc(NC(=O)COC(=O)CCC2CCCC2)cc1	none (no result: RXFP1 agonist)
COc1ccc(C(C)=O)cc1Cn1c(=O)cc(C)[nH]c1=O	none
CC(C)Cn1c(SCC(=O)NC(=O)NC2CCCC2)nc2ccccc21	RXFP1 antagonist -66
Cc1ccccc1N(C(=O)Cc1cccs1)C(C(=O)NCC1CCCO1)c1cccnc1 (stereo unspecified)	none
COc1ccc(/C=C2\SC(=O)N(CCC(=O)Nc3ccc(S(=O)(=O)Nc4nccs4)cc3)C2=O)cc1	none
Cc1ccc(NC(=O)Cn2c(=O)n(CCCCCC(=O)NCc3ccc(F)cc3)c(=O)c3sccc32)c(C)c1	none (no result: KCNH2 WT inh, Glioma ERSR ind, KCNH2 3.1 block)
O=C(NC(=S)Nn1cnc2c(cnn2-c2ccccc2)c1=O)c1ccc(Cl)cc1	RXFP1 antagonist -72
CCOC(=O)c1ccccc1NC(=O)Cn1c2ncccc2c(=O)n1-c1ccccc1	none (no result: KCNH2 WT inh, KCNH2 3.1 block, RXFP1 antagonist)
COc1ccccc1NC(=O)C(C)OC(=O)CSCC(=O)Nc1cc(C)on1 (stereo unspecified)	none
CCOc1cc(S(=O)(=O)N2CCC(Cc3ccccc3)CC2)c(OCC)cc1-n1cnnn1	PTHR1 ag inconclusive
CCC(=O)C1=C(N2CCCC2)CC(C)(C)CC1=O	none
O=C(c1ccc(-c2ccccc2)cc1)C1CCCN(Cc2ccncc2)C1 (stereo unspecified)	none
COc1ccc(OC)c(CN2C(=O)CSCC2(C)C(=O)NC(C)C)c1 (stereo unspecified)	none (no result: RXFP1 agonist, KCNH2 WT inh, Glioma ERSR ind, KCNH2 3.1 block, RXFP1 antagonist)
O=C1CC(c2cccc(F)c2)SC(N(c2ccccc2)c2ccccc2)=N1 (stereo unspecified)	none
CN(C)CCCNc1ncnc2sc(-c3ccccc3)cc12	KCNH2 3.1 block -89.1
COc1ccc(N2C(=O)C(Cl)=C(N3CCOCC3)C2=O)cc1	RXFP1 antagonist -62
COc1cc([N+](=O)[O-])ccc1NC(=O)NCC1CCN(Cc2ccc(Cl)cc2)CC1	KCNH2 WT inh -107, KCNH2 3.1 block -102
CCOC(=O)c1c(-c2ccccc2Cl)csc1NC(=O)CSc1nc(C)cc(=O)[nH]1	RXFP1 antagonist -80
